In ChEMBL document CHEMBL3988442, “University of Dundee, Small-Polar-MMV Screening Library” (2021):
For part of these data: Potency and affinity values are given separately.

Columns and labels:
Set-up in all cases: scale not given: direction of the effect not stated beside the values
[1] = biological target: Protein translocase subunit SecA (Escherichia coli (strain K12)) (UniProt P10408); assay: Assay to Identify E. coli SecA ATPase Inhibitors; type: functional; settings: 30 µM
[2] = biological target: T1, Ubiquitin-activating enzyme e1, putative (Leishmania donovani (strain BPK282A1)) (UniProt E9BSI1); assay: Leishmania donovani Ubiquitin Activating Enzyme (LdE1); type: functional; settings: 30 µM
T1 sequence (whole entry): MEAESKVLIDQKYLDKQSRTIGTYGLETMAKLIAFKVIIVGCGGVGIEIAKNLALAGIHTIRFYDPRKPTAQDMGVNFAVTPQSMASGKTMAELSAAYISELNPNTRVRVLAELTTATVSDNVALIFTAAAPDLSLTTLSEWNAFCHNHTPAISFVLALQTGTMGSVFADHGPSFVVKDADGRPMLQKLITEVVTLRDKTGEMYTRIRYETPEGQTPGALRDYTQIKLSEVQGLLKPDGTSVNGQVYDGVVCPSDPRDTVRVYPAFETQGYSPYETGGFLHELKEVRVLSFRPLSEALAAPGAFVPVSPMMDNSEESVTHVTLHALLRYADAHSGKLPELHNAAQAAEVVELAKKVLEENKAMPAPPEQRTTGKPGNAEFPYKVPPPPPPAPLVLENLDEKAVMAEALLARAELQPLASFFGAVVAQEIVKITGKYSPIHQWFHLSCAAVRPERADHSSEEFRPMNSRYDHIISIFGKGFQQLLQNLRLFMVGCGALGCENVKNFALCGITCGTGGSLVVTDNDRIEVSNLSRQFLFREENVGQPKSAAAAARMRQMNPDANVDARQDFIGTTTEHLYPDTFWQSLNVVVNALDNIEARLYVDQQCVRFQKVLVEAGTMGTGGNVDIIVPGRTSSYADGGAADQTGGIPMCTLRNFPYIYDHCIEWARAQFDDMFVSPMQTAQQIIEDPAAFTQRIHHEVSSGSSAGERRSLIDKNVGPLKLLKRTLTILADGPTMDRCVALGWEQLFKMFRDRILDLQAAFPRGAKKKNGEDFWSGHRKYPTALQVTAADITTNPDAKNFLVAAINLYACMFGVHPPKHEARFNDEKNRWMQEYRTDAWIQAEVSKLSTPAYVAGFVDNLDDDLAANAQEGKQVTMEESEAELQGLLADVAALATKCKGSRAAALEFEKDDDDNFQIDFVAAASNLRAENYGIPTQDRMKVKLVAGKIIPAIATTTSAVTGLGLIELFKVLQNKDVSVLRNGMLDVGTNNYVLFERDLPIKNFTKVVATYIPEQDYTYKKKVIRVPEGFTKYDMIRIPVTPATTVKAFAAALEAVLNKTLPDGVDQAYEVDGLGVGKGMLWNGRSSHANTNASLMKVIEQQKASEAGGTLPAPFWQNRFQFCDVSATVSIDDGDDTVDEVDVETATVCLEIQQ

[3] = biological target: Sialic acid-binding Ig-like lectin 9 (Homo sapiens) (UniProt Q9Y336); assay: Hs-Siglec9 ALPHAscreen SOP 20170721; settings: 10 µM
Chain of Sialic acid-binding Ig-like lectin 9 (Homo sapiens) (Q9Y336 whole entry): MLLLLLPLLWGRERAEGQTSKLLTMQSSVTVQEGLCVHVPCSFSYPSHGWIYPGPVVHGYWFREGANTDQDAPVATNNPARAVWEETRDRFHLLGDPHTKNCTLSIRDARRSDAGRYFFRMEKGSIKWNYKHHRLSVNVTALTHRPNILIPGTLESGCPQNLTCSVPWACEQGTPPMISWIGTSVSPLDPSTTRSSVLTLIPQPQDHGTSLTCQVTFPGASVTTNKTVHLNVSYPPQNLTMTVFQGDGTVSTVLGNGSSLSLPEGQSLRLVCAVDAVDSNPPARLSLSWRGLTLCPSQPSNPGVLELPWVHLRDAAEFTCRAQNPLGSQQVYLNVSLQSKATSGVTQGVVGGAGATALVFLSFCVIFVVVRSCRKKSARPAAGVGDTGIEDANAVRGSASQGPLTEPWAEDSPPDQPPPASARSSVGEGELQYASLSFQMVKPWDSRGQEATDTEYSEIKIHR

Trypanosoma cruzi = assay: Trypanosoma cruzi phosphomannomutase and mannose-1-phosphate guanylyltransferase assay; type: functional; settings: 10 µM
[4] = biological target: T2, Arginase-2, mitochondrial (Homo sapiens) (UniProt P78540); assay: in vitro enzyme assay to detect the production of urea directly proportional to the activity of Arginase II; type: functional; settings: 33.3 µM; also: in the data most compounds retested in dose-response had high values
T2 sequence (whole entry): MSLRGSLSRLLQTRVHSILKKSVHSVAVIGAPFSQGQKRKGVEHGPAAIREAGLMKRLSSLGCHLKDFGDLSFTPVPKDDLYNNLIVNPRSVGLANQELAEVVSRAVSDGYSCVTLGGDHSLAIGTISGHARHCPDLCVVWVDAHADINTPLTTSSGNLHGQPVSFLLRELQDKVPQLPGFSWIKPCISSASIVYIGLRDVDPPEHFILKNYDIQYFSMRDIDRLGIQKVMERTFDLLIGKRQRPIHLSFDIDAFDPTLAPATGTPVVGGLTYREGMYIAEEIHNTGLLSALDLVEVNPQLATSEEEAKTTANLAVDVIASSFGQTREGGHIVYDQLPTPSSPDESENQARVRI

[5] = biological target: T3, Proteasome subunit beta (Trypanosoma cruzi) (UniProt O96673); assay: Trypanosoma cruzi proteasome chymotrypsin-like activity (TcProtChymo) assay.; also: in the data most compounds retested in dose-response had high values; type: functional; settings: 9.37 µM
T3 sequence (whole entry): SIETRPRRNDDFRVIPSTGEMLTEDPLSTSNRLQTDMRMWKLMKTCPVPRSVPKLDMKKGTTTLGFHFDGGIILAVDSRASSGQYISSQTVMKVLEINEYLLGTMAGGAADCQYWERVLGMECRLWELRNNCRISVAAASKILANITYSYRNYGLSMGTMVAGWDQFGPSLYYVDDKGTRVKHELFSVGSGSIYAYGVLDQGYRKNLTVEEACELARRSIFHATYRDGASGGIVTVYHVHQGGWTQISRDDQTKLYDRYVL

Homo sapiens = species: Homo sapiens; assay: To identify inhibition of the IFN signalling (Jak-Stat) pathway via expression of an eGFP reporter gene under the control of an IFN-stimulated response element (ISRE) containing MxA promoter.; type: functional; settings: 30 µM
[6] = biological target: T4, Tyrosyl-tRNA synthetase, putative (Trypanosoma cruzi (strain CL Brener)) (UniProt Q4DSP6); assay: Trypanosoma cruzi tyrosyl tRNA synthetase (TcYRS) _High Tyrosine SOP; type: functional; settings: 30 µM; also: in the data most compounds retested in dose-response had high values
T4 sequence (whole entry): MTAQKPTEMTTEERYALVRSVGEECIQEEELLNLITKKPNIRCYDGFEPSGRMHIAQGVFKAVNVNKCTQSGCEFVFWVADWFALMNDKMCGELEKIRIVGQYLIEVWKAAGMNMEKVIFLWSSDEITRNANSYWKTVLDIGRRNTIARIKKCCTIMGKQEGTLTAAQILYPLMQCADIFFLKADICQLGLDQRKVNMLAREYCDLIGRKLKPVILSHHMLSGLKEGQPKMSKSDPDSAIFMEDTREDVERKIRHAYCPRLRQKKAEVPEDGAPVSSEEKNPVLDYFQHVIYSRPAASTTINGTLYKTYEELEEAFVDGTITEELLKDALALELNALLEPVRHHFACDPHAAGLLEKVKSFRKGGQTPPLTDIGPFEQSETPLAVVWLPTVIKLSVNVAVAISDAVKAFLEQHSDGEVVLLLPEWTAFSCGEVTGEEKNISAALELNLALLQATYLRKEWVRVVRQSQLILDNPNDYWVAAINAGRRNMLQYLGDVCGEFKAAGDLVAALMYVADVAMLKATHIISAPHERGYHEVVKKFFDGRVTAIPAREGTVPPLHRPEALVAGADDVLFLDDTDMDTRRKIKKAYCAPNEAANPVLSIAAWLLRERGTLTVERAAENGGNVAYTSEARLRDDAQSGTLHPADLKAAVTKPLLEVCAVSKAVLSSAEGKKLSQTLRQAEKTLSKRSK

[7] = biological target: T4, Tyrosyl-tRNA synthetase, putative (Trypanosoma cruzi (strain CL Brener)); assay: Trypanosoma cruzi tyrosyl tRNA synthetase (TcYRS) SOP; type: functional; settings: 30 µM
[8] = biological target: Chromo domain-containing protein 1 (Saccharomyces cerevisiae (strain ATCC 204508 / S288c) (Baker's yeast)) (UniProt P32657); assay: ScCHD-1 Enzyme Inhibition Assay; type: functional; settings: 30 µM; also: in the data most compounds retested in dose-response had high values
Chain of Chromo domain-containing protein 1 (Saccharomyces cerevisiae (strain ATCC 204508 / S288c) (Baker's yeast)) (P32657 whole entry, the tested form may be a part): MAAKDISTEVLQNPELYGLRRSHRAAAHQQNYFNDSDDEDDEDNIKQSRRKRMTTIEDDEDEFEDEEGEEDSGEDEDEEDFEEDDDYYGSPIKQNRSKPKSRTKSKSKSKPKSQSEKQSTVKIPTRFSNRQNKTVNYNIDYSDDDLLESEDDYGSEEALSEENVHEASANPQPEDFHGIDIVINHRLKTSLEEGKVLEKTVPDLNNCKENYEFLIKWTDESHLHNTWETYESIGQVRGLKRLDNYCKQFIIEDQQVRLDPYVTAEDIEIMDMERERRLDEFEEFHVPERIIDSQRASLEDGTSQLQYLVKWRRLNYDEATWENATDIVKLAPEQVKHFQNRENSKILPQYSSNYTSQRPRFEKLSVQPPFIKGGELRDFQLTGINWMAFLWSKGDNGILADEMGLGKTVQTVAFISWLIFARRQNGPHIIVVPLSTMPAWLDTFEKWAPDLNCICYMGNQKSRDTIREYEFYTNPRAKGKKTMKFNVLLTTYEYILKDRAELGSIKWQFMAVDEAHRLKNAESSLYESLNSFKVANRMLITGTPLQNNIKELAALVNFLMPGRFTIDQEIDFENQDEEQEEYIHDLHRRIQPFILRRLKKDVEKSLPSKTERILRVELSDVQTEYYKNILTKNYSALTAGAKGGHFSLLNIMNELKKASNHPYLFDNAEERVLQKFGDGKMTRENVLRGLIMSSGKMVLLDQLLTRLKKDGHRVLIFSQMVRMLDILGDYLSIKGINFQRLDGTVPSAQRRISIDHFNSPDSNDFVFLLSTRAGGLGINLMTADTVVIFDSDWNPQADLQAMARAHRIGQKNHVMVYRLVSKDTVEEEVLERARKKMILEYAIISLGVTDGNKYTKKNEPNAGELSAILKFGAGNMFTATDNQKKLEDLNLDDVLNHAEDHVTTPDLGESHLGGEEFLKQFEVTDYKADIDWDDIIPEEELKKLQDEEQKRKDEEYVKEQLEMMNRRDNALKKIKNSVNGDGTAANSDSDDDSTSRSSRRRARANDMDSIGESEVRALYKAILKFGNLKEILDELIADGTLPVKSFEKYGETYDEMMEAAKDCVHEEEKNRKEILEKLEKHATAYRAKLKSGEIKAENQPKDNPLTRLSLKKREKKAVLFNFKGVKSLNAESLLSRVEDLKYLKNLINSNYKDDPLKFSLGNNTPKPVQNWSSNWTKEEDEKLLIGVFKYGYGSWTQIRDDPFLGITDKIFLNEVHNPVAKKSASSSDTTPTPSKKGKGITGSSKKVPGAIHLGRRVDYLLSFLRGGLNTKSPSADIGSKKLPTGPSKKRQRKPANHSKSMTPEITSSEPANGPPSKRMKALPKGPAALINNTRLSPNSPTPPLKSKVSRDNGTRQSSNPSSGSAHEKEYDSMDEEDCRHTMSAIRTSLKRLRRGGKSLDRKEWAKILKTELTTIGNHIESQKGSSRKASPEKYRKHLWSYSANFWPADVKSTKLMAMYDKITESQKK

Chain of Protein translocase subunit SecA (Escherichia coli (strain K12)) (P10408 whole entry): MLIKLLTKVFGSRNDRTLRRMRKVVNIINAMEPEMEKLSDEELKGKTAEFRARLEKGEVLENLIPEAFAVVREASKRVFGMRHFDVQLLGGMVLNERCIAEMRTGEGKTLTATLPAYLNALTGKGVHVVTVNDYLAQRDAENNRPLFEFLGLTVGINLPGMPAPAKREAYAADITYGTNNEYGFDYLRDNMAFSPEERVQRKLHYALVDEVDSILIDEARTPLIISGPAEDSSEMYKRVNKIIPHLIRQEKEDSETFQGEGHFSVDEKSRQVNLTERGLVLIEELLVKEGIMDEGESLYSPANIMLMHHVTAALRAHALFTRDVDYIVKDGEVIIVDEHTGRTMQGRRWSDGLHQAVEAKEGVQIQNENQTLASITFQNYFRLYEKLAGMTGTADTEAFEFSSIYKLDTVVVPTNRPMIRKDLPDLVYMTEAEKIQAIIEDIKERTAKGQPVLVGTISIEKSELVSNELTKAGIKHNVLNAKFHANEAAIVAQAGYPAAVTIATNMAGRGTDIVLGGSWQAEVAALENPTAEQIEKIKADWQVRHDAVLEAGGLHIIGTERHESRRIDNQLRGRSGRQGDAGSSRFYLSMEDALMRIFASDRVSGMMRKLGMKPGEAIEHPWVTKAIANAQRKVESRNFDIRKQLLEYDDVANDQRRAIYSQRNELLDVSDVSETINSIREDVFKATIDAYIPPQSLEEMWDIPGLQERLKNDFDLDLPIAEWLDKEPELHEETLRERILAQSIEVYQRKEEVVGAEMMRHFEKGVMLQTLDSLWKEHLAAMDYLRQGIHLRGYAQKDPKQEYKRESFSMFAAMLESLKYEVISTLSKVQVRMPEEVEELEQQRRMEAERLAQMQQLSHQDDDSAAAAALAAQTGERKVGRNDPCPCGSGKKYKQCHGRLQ

Work on `CNc1cccc(C2CCCN(C(C)=O)C2)n1` (stereo not given) yielded a Percent Effect [1] of 1.36%, a Percent Effect [2] of 6.67% and a Percent Effect [3] of -7.25%. The Percent Effect (Trypanosoma cruzi) was -6.71%, the Percent Effect [4] was 3.98% and the Percent Effect [5] was 14.1%. The Percent Effect (Homo sapiens) was 17.4%, the Percent Effect [6] was 1.06% and the Percent Effect [7] was 5%. It also gave a Percent Effect [8] of -14.4%.
For `CSc1ccc(Cl)c(C(=O)N2CCCC(CNS(C)(=O)=O)C2)c1` (stereo not given), the Percent Effect [1] was 0.802%, the Percent Effect [2] was 26% and the Percent Effect [3] was -6.07%. The Percent Effect (Trypanosoma cruzi) was 1.12%, the Percent Effect [4] was -14.6% and the Percent Effect [5] was 18.2%. The Percent Effect (Homo sapiens) was 13%, the Percent Effect [6] was 1.96% and the Percent Effect [7] was 28.2%. The Percent Effect [8] was -11.3%.
Compound `COCCO[C@H]1CCN(C(=O)c2cc(C)on2)[C@H]1Cc1ccccc1` has a Percent Effect [1] of -2.31%, a Percent Effect [2] of 11.7% and a Percent Effect [3] of 3.34%. For the same compound, the Percent Effect (Trypanosoma cruzi) was -1.88%, the Percent Effect [4] was -0.913% and the Percent Effect [5] was 7.47%. It also gave a Percent Effect (Homo sapiens) of 18.8%, a Percent Effect [6] of 7.73% and a Percent Effect [7] of 10%. It also gave a Percent Effect [8] of -5.82%.
`Cc1nc(C)n(CC2CN(CCOc3ccccc3F)CCO2)n1` (stereo not given) gave a Percent Effect [1] of -2.06%, a Percent Effect [2] of 5.33% and a Percent Effect [3] of -0.849%. For the same compound, the Percent Effect (Trypanosoma cruzi) was 0.803%, the Percent Effect [4] was -2.66% and the Percent Effect [5] was -2.97%. For the same compound, the Percent Effect (Homo sapiens) was 9.21%, the Percent Effect [6] was -1.58% and the Percent Effect [7] was 0%. The Percent Effect [8] was -2.97%.
`CC(NC(=O)N1CCN(c2ccc(Cl)cc2)CC1)C(=O)N1CCSCC1` (stereo not given) gave a Percent Effect [1] of -6.05%, a Percent Effect [2] of 8.11% and a Percent Effect [3] of 0.915%. It also gave a Percent Effect (Trypanosoma cruzi) of -2.04%, a Percent Effect [4] of 0.35% and a Percent Effect [5] of 17.8%. For the same compound, the Percent Effect (Homo sapiens) was 13.2%, the Percent Effect [6] was 5.85% and the Percent Effect [7] was 12.2%. The Percent Effect [8] was -1.19%.
`CCc1n[nH]c(C2CN(C(=O)c3nc(C)ncc3Cl)CCO2)n1` (stereo not given) showed a Percent Effect [1] of -2.86%, a Percent Effect [2] of 7.79% and a Percent Effect [3] of 9.79%. The Percent Effect (Trypanosoma cruzi) was -2.24%, the Percent Effect [4] was 1.43% and the Percent Effect [5] was -0.351%. The Percent Effect (Homo sapiens) was 2.84%, the Percent Effect [6] was 2.94% and the Percent Effect [7] was 7.06%. For the same compound, the Percent Effect [8] was 2.12%.
In the case of `COCCC(=O)N1CCCC2(CCC(=O)N2CCOC)CC1` (stereo not given), the Percent Effect [1] is reported as -2.63%, the Percent Effect [2] is reported as 11.7% and the Percent Effect [3] is reported as -2.38%. For the same compound, the Percent Effect (Trypanosoma cruzi) was -4.13%, the Percent Effect [4] was 4.57% and the Percent Effect [5] was -1.97%. It also gave a Percent Effect (Homo sapiens) of 11.1%, a Percent Effect [6] of 2.9% and a Percent Effect [7] of 2.5%. The Percent Effect [8] was -3.46%.
`c1cnnc(N2CCCC(NCc3cn4ccccc4n3)C2)c1` (stereo not given) was tested, and the Percent Effect [1] was 4.38%, the Percent Effect [2] was 23.4% and the Percent Effect [3] was -9.09%. It also gave a Percent Effect (Trypanosoma cruzi) of -10.8%, a Percent Effect [4] of -1.43% and a Percent Effect [5] of 26.5%. For the same compound, the Percent Effect (Homo sapiens) was 17%, the Percent Effect [6] was 8.82% and the Percent Effect [7] was 11.8%. It also gave a Percent Effect [8] of -10.5%.
`Cc1ccc(C(=O)N2C[C@@H](OCC3CCOCC3)[C@H]3OCCC[C@H]32)o1` gave a Percent Effect [1] of -3.48%, a Percent Effect [2] of 14.3% and a Percent Effect [3] of 0.662%. For the same compound, the Percent Effect (Trypanosoma cruzi) was 4.58%, the Percent Effect [4] was 10.9% and the Percent Effect [5] was 9.44%. It also gave a Percent Effect (Homo sapiens) of 6.42%, a Percent Effect [6] of 4.74% and a Percent Effect [7] of 15.4%. For the same compound, the Percent Effect [8] was 18.8%.
`Cc1nc(C2CCN(C(=O)CO)CC2)cc(N2CCOCC2)n1` gave a Percent Effect [1] of -2.95%, a Percent Effect [2] of 8.11% and a Percent Effect [3] of 8.92%. The Percent Effect (Trypanosoma cruzi) was 8.05%, the Percent Effect [4] was 22% and the Percent Effect [5] was 8.22%. For the same compound, the Percent Effect (Homo sapiens) was -12.6%, the Percent Effect [6] was 6.92% and the Percent Effect [7] was 17.1%. It also gave a Percent Effect [8] of 0.691%.
`CC(=O)N1CCCn2nc(CNS(=O)(=O)c3cc(C)cs3)cc2C1` was tested, and the Percent Effect [1] was -6.27%, the Percent Effect [2] was 2.7% and the Percent Effect [3] was -0.0396%. For the same compound, the Percent Effect (Trypanosoma cruzi) was -2.42%, the Percent Effect [4] was 4.54% and the Percent Effect [5] was 4.11%. For the same compound, the Percent Effect (Homo sapiens) was 0.293%, the Percent Effect [6] was 4.79% and the Percent Effect [7] was 7.32%. The Percent Effect [8] was 3.74%.
`CCCNC(=O)NCc1cccnc1OC` gave a Percent Effect [1] of -1.2%, a Percent Effect [2] of 13.3% and a Percent Effect [3] of 0.677%. The Percent Effect (Trypanosoma cruzi) was -0.803%, the Percent Effect [4] was 2.66% and the Percent Effect [5] was 14.2%. It also gave a Percent Effect (Homo sapiens) of 18.8%, a Percent Effect [6] of 2.63% and a Percent Effect [7] of 10.3%. It also gave a Percent Effect [8] of -6.38%.
